Records with an inconclusive call do not appear. Calls of active or inactive are those of the source. The call rests on the fitted dose curve; in most records, active means well fitted inhibition curve with a large enough effect; inconclusive means small, poorly fitted or top-dose-only effect; inactive means no such curve, though single readings can be large or run the other way.
biological target: N-terminal Xaa-Pro-Lys N-methyltransferase 1 (Homo sapiens) (UniProt Q9BV86); test: qHTS Assay for Inhibitors of N-terminal methyltransferase 1 (NTMT1): ThioGlo3 Assay Confirmatory Screen, Round 1.; conditions: NTMT1 SAHH-coupled ThioGlo3 fluorescence, 30 min; series mostly up to 56.8 µM
Sequence (Q9BV86 whole entry, looked up): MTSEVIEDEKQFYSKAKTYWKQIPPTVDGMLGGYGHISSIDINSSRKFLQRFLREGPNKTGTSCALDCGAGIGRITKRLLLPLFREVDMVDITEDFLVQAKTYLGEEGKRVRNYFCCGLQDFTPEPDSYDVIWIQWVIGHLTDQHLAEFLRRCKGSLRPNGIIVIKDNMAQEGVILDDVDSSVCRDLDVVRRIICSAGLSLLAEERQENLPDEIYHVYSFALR
In short: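 Human NTMT1 at 125 nM was preincubated 1 min at room temperature with compounds at various concentrations or 1 uM RCC1-6 control. Substrate mix (100 uM SAM, 10 uM SAHH, 15 uM ThioGlo3) was added, and fluorescence (Ex 340/Em 450 nm) was read at start and after 30 min, normalized to background.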
Further: nearly all actives have a fitted effect of over 80% in size.
Potency means the concentration at half of the fitted maximal effect.

Potency, inactive:
CNc1ncnc2c1ncn2[C@@H]1O[C@H](CO)[C@@H](O)[C@H]1O, CCN(c1cc(C#CCN2CCOCC2)cc(C(=O)NCc2c(C)cc(C)[nH]c2=O)c1C)C1CCC(N(C)CCOC)CC1 (stereo not given), COc1cc2nc(N3CC[C@@H](N(C)C)C3)nc(NC3CC3)c2cc1OC, COC1C(CO)OC(n2cnc3c(=O)[nH]cnc32)C1O (stereo not given), Nc1ncnc2c1ncn2[C@H]1O[C@@H](CSCC[C@@H](N)C(=O)O)[C@H](O)[C@@H]1O, CNC(=O)[C@H]1O[C@@H](n2cnc3c(N)ncnc32)[C@H](O)[C@@H]1O, Nc1nc(F)nc2c1ncn2[C@@H]1O[C@H](CO)[C@@H](O)[C@@H]1O, Nc1ncnc2c1ncn2[C@@H]1O[C@H](CO)C[C@@H]1O, CNC(=O)[C@H]1O[C@H](n2cnc3c(NCc4cccc(I)c4)nc(Cl)nc32)[C@@H](O)[C@@H]1O, Nc1ncnc2c1ncn2C1O[C@H](COP(=O)(O)O)[C@@H](O)[C@H]1O (stereo not given in full), Nc1ncnc2c1nc(Br)n2C1CC(O)C(CO)O1 (stereo not given), Nc1ncnc2c1nc(Cl)n2[C@@H]1O[C@H](CO)[C@@H](O)[C@@H]1O, CC(C)(COP(=O)(O)OP(=O)(O)OC[C@H]1O[C@@H](n2cnc3c(N)ncnc32)[C@H](O)[C@@H]1OP(=O)(O)O)[C@H](O)C(=O)NCCC(=O)NCCS, COc1cc2nc(N3CCCN(C)CC3)nc(N(C)C)c2cc1OC, OC[C@H]1O[C@@H](n2cnc3c(NCc4ccccc4)ncnc32)[C@H](O)[C@@H]1O, CNC(=O)c1cnn(-c2nc(N)c3ncn([C@@H]4O[C@H](CO)[C@@H](O)[C@H]4O)c3n2)c1

Potency, active:
COc1cc2nc(N3CCCCC3)nc(NC3CC3)c2cc1OC 24.1 µM, COc1cc2nc(N3CCOCC3)nc(NC3CCN(C)CC3)c2cc1OC 24.1 µM, COc1cc2c(NC3CCN(C(C)C)CC3)nc(N3CCCN(C)CC3)nc2cc1OCCOCCN(C)C 24.1 µM, Cc1ccccc1CNc1ncnc2c1ncn2[C@@H]1O[C@H](CO)[C@@H](O)[C@H]1O 27.1 µM, OC[C@H]1O[C@@H](n2cnc3cncnc32)[C@H](O)[C@@H]1O 2.41 µM, COc1cc2c(NC3CCN(C(C)C)CC3)nc(N3CCCN(c4ccccc4)CC3)nc2cc1OCCCN1CCCC1 17.1 µM, COc1cc2c(NC3CCN(C)CC3)nc(N3CCCN(C)CC3)nc2cc1OCCCCN 21.5 µM, COc1cc2c(NC3CCN(C4CCCCC4)CC3)nc(N3CCCN(C)CC3)nc2cc1OCCOCCN(C)C 27.1 µM, COc1cc2c(NC3CCN(CC4CCCCC4)CC3)nc(N3CCCCC3)nc2cc1OCCOCCN(C)C 24.1 µM, COc1cc2c(NC3CCN(C)CC3)cc(N3CCCCN(C)CC3)cc2cc1OCCOCCN(C)C 27.1 µM, COc1cc2c(NC3CCN(C)CC3)nc(N3CCCN(C)CC3)nc2cc1OCc1ccccc1 19.2 µM, COc1cc2nc(N3CCCN(C)CC3)nc(N3CCN(C)CC3)c2cc1OC 8.57 µM, CCCN(C)CCCOc1cc2nc(N3CCCN(C)CC3)nc(NC3CCN(C)CC3)c2cc1OC 27.1 µM, COc1cc2nc(N3CCOCC3)nc(NC(C)C)c2cc1OC 24.1 µM, CC(C)=CCNc1ncnc2c1ncn2[C@@H]1O[C@H](CO)[C@@H](O)[C@H]1O 13.6 µM, COc1cc2nc(N3CCN(C)CC3)nc(NC3CCN(C)CC3)c2cc1OC 24.1 µM, OCC1OC(n2cnc3c(=S)nc[nH]c32)C(O)C1O (stereo not given) 13.6 µM, COc1cc2nc(N3CCN(C)CC3)nc(NC3CC3)c2cc1OC 27.1 µM, COc1cc2nc(N3CCCCC3)nc(NC(C)C)c2cc1OC 24.1 µM

Source: PubChem BioAssay AID1347142 (National Center for Advancing Translational Sciences (NCATS), 2019)
